Test results from PubChem BioAssay (EPA / NIEHS).
Calls of active or inactive are those of the source. How the source made its calls: active means hit-call score of the fitted dose curve at least 0.9, where 1 is the maximum; inactive means score below 0.9.

Tests used:
Conditions in all cases: mRNA level, 48 h; actives raise or lower the signal
[1] = read-out: Insulin-like growth factor-binding protein 1 (IGFBP1), IGFBP1 (gene 3484); assay: LTEA_HepaRG_IGFBP1: Life Technologies and Expression Analysis (LTEA) Assay for Insulin-like growth factor-binding protein 1 (IGFBP1) using HepaRG (AID 2283508)
Outline: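 Thawed HepaRG cells are plated for 48 h, switched to serum-free induction medium, then dosed in duplicate for another 48 h (100 uM top, half-log steps). Lysates in RLT go to qRT-PCR, and gain or loss of signal is fitted relative to vehicle.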

[2] = read-out: Interleukin 6 (IL6), IL6 (gene 3569); assay: LTEA_HepaRG_IL6: Life Technologies and Expression Analysis (LTEA) Assay for Interleukin 6 (IL6) using HepaRG (AID 2283509)
Outline: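 HepaRG cells exposed in duplicate for 48 h to eight half-log concentrations, top 100 uM, in 0.5% DMSO serum-free induction medium. mRNA measured by qRT-PCR, normalized to ACTB, GAPDH and POLR2A. Bidirectional fit versus DMSO.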

[3] = read-out: Interleukin 6 Receptor (IL6R), IL6R (gene 3570); assay: LTEA_HepaRG_IL6R: Life Technologies and Expression Analysis (LTEA) Assay for Interleukin 6 Receptor (IL6R) using HepaRG (AID 2283510);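 on AC50: TaqMan qRT-PCR signal normalized to ACTB GAPDH and POLR2A housekeeping genes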
Outline: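 Differentiated HepaRG cells, plated 48 h, then exposed in duplicate for 48 h in serum-free induction medium to 8 half-log concentrations (top 100 uM, 0.5% DMSO). IL6R mRNA measured by TaqMan qRT-PCR, normalized to ACTB/GAPDH/POLR2A; bidirectional fit vs DMSO.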

[4] = read-out: Potassium channel subfamily K member 1 (KCNK1), KCNK1 (gene 3775); assay: LTEA_HepaRG_KCNK1: Life Technologies and Expression Analysis (LTEA) Assay for Potassium channel subfamily K member 1 (KCNK1) using HepaRG (AID 2283511)
Outline: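 Differentiated HepaRG cells, 48 h exposure in serum-free induction medium with 0.5% DMSO; 8 concentrations, half-log from 100 uM, duplicate. KCNK1 mRNA by qRT-PCR, normalized to ACTB, GAPDH, POLR2A; bidirectional fit vs DMSO.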

[5] = read-out: Keratin 19 (KRT19), KRT19 (gene 3880); assay: LTEA_HepaRG_KRT19: Life Technologies and Expression Analysis (LTEA) Assay for Keratin 19 (KRT19) using HepaRG (AID 2283512)
Outline: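 KRT19 transcript levels, measured by Fluidigm qRT-PCR against three housekeeping genes, are fitted for gain or loss of signal relative to DMSO. Human HepaRG cells receive test chemicals (top 100 uM, half-log steps, 0.5% DMSO) for 48 hours.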

[6] = read-out: JUN Transcription Factor, JUN (gene 3725); assay: LTEA_HepaRG_JUN: Life Technologies and Expression Analysis (LTEA) Assay for JUN Transcription Factor using HepaRG (AID 2283513)
Outline: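 HepaRG cells, 48 h post-plating, exposed 48 h in serum-free induction medium to 8-point half-log series (top 100 uM, 0.5% DMSO), duplicate; mRNA by qRT-PCR (TaqMan, Fluidigm), normalized to ACTB/GAPDH/POLR2A; bidirectional fit vs DMSO.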

[7] = read-out: Lipase C (LIPC), LIPC (gene 3990); assay: LTEA_HepaRG_LIPC: Life Technologies and Expression Analysis (LTEA) Assay for Lipase C (LIPC) using HepaRG (AID 2283514)
Outline: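 HepaRG cells, 48 h after plating, treated in duplicate for 48 h in serum-free induction medium over 8 half-log concentrations from 100 uM, 0.5% DMSO. LIPC mRNA by TaqMan qRT-PCR normalized to ACTB/GAPDH/POLR2A; bidirectional fit versus DMSO.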

[8] = read-out: Lipoprotein lipase (LPL), LPL (gene 4023); assay: LTEA_HepaRG_LPL: Life Technologies and Expression Analysis (LTEA) Assay for Lipoprotein lipase (LPL) using HepaRG (AID 2283515)
Outline: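 Differentiated HepaRG cells, plated 48 h, then exposed 48 h in serum-free induction medium to 8 concentrations (top 100 uM, half-log steps) in 0.5% DMSO, duplicate. LPL mRNA measured by qRT-PCR, normalized to ACTB, GAPDH and POLR2A.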

[9] = read-out: MicroRNA 122 (MIR122), gene 406906; assay: LTEA_HepaRG_MIR122: Life Technologies and Expression Analysis (LTEA) Assay for MicroRNA 122 (MIR122) using HepaRG (AID 2283516); further: the transcript read is the microRNA miR-122
Outline: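 Differentiated human HepaRG cells in serum-free induction medium exposed 48 h to 8 half-log concentrations from 100 uM in 0.5% DMSO, duplicate. MIR122 quantified by Fluidigm TaqMan qRT-PCR, normalised to ACTB, GAPDH, POLR2A; fold change fitted bidirectionally versus DMSO.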

[10] = read-out: matrix metalloproteinase-10 (MMP10), MMP10 (gene 4319); assay: LTEA_HepaRG_MMP10: Life Technologies and Expression Analysis (LTEA) Assay for matrix metalloproteinase-10 (MMP10) using HepaRG (AID 2283517)
Outline: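 Differentiated HepaRG cells in serum-free induction medium exposed 48 h in duplicate to 8-point half-log series up to 100 uM in 0.5% DMSO. mRNA quantified by qRT-PCR, normalised to ACTB, GAPDH, POLR2A; bidirectional fit versus DMSO.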

MYC, MYC (gene 4609) = assay: LTEA_HepaRG_MYC: Life Technologies and Expression Analysis (LTEA) Assay for MYC using HepaRG (AID 2283518)
Outline: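 HepaRG, ~100,000 cells/well, collagen I; 48 h plating; serum-free induction medium; 48 h dosing, duplicate, 100 uM top, half-log, 0.5% DMSO; total RNA → qRT-PCR MYC; gain/loss fit vs DMSO.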

[11] = read-out: Paternally Expressed 10 (PEG10), PEG10 (gene 23089); assay: LTEA_HepaRG_PEG10: Life Technologies and Expression Analysis (LTEA) Assay for Paternally Expressed 10 (PEG10) using HepaRG (AID 2283520)
Outline: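 Differentiated HepaRG cells exposed 48 h in serum-free induction medium to eight half-log concentrations topping at 100 uM, 0.5% DMSO, in duplicate. PEG10 mRNA quantified by TaqMan qRT-PCR, normalized to ACTB, GAPDH and POLR2A; bidirectional fit versus DMSO.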

[12] = read-out: Protein phosphatase 2A (PPP2R4), PTPA (gene 5524); assay: LTEA_HepaRG_PPP2R4: Life Technologies and Expression Analysis (LTEA) Assay for Protein phosphatase 2A (PPP2R4) using HepaRG (AID 2283522)
Outline: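 Differentiated human HepaRG cells in serum-free induction medium were exposed 48 h to 8 concentrations (top 100 µM, half-log steps, duplicate) in 0.5% DMSO. PPP2R4 mRNA was measured by TaqMan qRT-PCR, normalised to ACTB, GAPDH and POLR2A, and fitted bidirectionally versus DMSO.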

[13] = read-out: Phosphatase and tensin (PTEN), PTEN (gene 5728); assay: LTEA_HepaRG_PTEN: Life Technologies and Expression Analysis (LTEA) Assay for Phosphatase and tensin (PTEN) using HepaRG (AID 2283523)
Outline: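 HepaRG cells, 48 h after plating, exposed in duplicate for 48 h in serum-free induction medium to 8 half-log concentrations up to 100 uM (0.5% DMSO). PTEN mRNA by qRT-PCR, normalized to ACTB, GAPDH, POLR2A; bidirectional fit versus DMSO.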

[14] = read-out: solute carrier (SLC22A1), SLC22A1 (gene 6580); assay: LTEA_HepaRG_SLC22A1: Life Technologies and Expression Analysis (LTEA) Assay for solute carrier (SLC22A1) using HepaRG (AID 2283524)
Outline: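 Differentiated human HepaRG cells in serum-free induction medium, exposed 48 h in duplicate to 8-point half-log series from 100 µM top in 0.5% DMSO. SLC22A1 mRNA by TaqMan qRT-PCR normalized to ACTB, GAPDH, POLR2A; bidirectional fit versus DMSO.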

[15] = read-out: Pyruvate Dehydrogenase Kinase 4 (PDK4), PDK4 (gene 5166); assay: LTEA_HepaRG_PDK4: Life Technologies and Expression Analysis (LTEA) Assay for Pyruvate Dehydrogenase Kinase 4 (PDK4) using HepaRG (AID 2283525)
Outline: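 HepaRG cells plated 48 h, then switched to serum-free induction medium and exposed in duplicate for 48 h to 8 half-log concentrations from 100 uM in 0.5% DMSO. PDK4 mRNA measured by qRT-PCR, normalized to ACTB, GAPDH and POLR2A; bidirectional fit versus DMSO.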

[16] = read-out: NAD(P)H dehydrogenase [quinone] 1 (NQO1), NQO1 (gene 1728); assay: LTEA_HepaRG_NQO1: Life Technologies and Expression Analysis (LTEA) Assay for NAD(P)H dehydrogenase [quinone] 1 (NQO1) using HepaRG (AID 2283526)
Outline: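 Differentiated human HepaRG cells in serum-free induction medium, dosed in duplicate for 48 h at 8 half-log concentrations up to 100 uM in 0.5% DMSO. NQO1 mRNA by qRT-PCR normalized to ACTB, GAPDH, POLR2A; bidirectional fit versus DMSO baseline.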

[17] = read-out: Nuclear factor erythroid 2-related factor 2 (Homo sapiens) (UniProt Q16236); assay: LTEA_HepaRG_NFE2L2: Life Technologies and Expression Analysis (LTEA) Assay for Nuclear factor erythroid 2-related factor 2 (NFE2L2) Transcription Factor using HepaRG (AID 2283527)
Outline: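 Differentiated human HepaRG cells, serum-free induction medium, exposed 48 h in duplicate to eight half-log concentrations up to 100 uM in 0.5% DMSO. NFE2L2 mRNA by Fluidigm TaqMan qRT-PCR, normalised to ACTB, GAPDH, POLR2A; bidirectional change versus DMSO.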

[18] = read-out: matrix metalloproteinase-3 (MMP3), MMP3 (gene 4314); assay: LTEA_HepaRG_MMP3: Life Technologies and Expression Analysis (LTEA) Assay for matrix metalloproteinase-3 (MMP3) using HepaRG (AID 2283519)
Outline: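 HepaRG cells (~100,000/well) in serum-free induction medium were dosed in duplicate for 48 h with an 8-point half-log series from 100 uM, 0.5% DMSO. MMP3 mRNA was quantified by Fluidigm TaqMan qRT-PCR, normalized to three housekeeping genes.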

[19] = read-out: Nuclear factor NF-kappa-B p105 subunit (Homo sapiens) (UniProt P19838); assay: LTEA_HepaRG_NFKB1: Life Technologies and Expression Analysis (LTEA) Assay for Nuclear Factor Kappa B Subunit 1 (NFKB1) using HepaRG (AID 2283521);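 further: TaqMan qRT-PCR transcript normalised to ACTB GAPDH and POLR2A housekeeping genes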
Outline: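 Differentiated human HepaRG cells in serum-free induction medium with 0.5% DMSO were exposed for 48 h to eight half-log concentrations, top 100 uM, in duplicate. NFKB1 mRNA measured by Fluidigm TaqMan qRT-PCR, normalised to ACTB, GAPDH and POLR2A; bidirectional fit versus DMSO.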

Measured: AC50

Chain of Nuclear factor erythroid 2-related factor 2 (Homo sapiens) (Q16236 whole entry, looked up): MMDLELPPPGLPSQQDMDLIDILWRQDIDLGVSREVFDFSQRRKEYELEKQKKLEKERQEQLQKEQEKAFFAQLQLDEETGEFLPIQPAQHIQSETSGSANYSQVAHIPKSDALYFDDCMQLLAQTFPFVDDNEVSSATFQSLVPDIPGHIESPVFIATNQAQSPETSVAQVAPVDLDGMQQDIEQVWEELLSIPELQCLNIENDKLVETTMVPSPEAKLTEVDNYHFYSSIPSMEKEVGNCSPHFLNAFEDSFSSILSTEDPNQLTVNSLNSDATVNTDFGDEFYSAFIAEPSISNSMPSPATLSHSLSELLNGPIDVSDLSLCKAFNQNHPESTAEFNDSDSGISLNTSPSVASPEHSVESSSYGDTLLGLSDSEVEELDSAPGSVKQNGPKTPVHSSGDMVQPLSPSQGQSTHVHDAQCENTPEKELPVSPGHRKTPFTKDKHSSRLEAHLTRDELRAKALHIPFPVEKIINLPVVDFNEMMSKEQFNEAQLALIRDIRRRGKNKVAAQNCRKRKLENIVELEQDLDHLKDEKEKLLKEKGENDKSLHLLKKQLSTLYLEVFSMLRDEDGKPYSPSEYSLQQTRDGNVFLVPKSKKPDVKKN
Chain of Nuclear factor NF-kappa-B p105 subunit (Homo sapiens) (P19838 whole entry, looked up): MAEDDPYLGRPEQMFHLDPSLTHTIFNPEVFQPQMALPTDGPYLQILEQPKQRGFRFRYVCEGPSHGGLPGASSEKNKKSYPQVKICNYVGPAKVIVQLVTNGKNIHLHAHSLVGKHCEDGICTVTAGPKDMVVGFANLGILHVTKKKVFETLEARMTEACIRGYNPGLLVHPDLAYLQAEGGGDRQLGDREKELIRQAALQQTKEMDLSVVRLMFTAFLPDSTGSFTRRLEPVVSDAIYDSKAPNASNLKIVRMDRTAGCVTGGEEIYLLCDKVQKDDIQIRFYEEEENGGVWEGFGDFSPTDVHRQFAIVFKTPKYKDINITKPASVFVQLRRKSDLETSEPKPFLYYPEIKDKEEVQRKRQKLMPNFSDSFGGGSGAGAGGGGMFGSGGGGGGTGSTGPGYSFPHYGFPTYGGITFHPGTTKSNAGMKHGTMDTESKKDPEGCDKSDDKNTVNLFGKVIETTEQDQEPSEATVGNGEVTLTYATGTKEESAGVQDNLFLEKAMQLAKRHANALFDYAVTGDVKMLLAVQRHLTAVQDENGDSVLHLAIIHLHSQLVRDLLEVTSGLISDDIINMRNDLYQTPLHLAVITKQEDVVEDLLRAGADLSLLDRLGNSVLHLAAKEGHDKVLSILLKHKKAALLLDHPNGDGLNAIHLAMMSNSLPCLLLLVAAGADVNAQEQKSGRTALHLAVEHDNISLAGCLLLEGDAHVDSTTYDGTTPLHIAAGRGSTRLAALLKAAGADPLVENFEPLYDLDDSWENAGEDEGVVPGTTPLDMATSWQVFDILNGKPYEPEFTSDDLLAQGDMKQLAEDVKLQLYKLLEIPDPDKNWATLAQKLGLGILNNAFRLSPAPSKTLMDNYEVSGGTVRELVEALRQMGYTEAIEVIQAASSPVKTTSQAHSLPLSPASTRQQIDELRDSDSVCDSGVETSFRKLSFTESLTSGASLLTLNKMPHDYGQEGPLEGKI

CN(C)C=O
not listed: [18] | [19]
inactive: all other assays above

OCCC(F)(F)C(F)(F)C(F)(F)C(F)(F)C(F)(F)C(F)(F)F
not listed: [19]
inactive: all other assays above

NC(=O)N1C(=O)C(C(=O)c2cc(Cl)cs2)c2cc(F)c(Cl)cc21 (centres undefined)
active: [1] 16 µM | [2] 31.7 µM | [3] 30.9 µM | [4] 29.1 µM | [5] 13.2 µM | [6] 30.3 µM | [7] 21.2 µM | [8] 90.6 µM | [9] 26.4 µM | [10] 34.9 µM | MYC, MYC (gene 4609) 27 µM | [11] 20.8 µM | [12] 13.9 µM | [13] 50 µM | [14] 16.1 µM | [15] 27.8 µM | [16] 13.3 µM | [17] 31.8 µM

COCC(C)OCC(C)O (centres undefined)
not listed: [19]
inactive: all other assays above

Oc1cccc(O)c1
not listed: [19]
inactive: all other assays above

CC(C)(C)c1cccc(C(C)(C)C)c1O
not listed: [18] | [19]
inactive: all other assays above

ClC1=C(Cl)C(Cl)(Cl)C(Cl)=C1Cl
not listed: [19]
inactive: all other assays above

CCCOc1sc(C(=O)N2CCC(c3cc(CN)ccc3F)CC2)c(C)c1Br
not listed: [19]
inactive: all other assays above

CCC(C)(C)C1CCC(O)CC1 (centres undefined)
inactive: all assays above

Cc1oc(-c2ccccc2)nc1CCOc1ccc(C[C@H](Nc2ccccc2C(=O)c2ccccc2)C(=O)O)cc1
active: [1] 30.9 µM | [2] 26.3 µM | [3] 30.6 µM | [4] 15.8 µM | [5] 13.2 µM | [6] 16.5 µM | [10] 25 µM | MYC, MYC (gene 4609) 12.5 µM | [18] 50 µM | [11] 20.8 µM | [12] 29.1 µM | [13] 23 µM | [14] 50 µM | [15] 0.338 µM | [16] 29.6 µM | [17] 11.9 µM
inactive: [7] | [8] | [9]

CCCCCCCC(=O)O
active: [17] 12.3 µM
not listed: [18] | [19]
inactive: all other assays above

O=[N+]([O-])c1ccc(O)cc1
not listed: [18]
inactive: all other assays above

NC(=O)N(O)[C@@H]1C=C[C@H](Oc2cccc(Oc3ccc(F)cc3)c2)C1
active: [1] 71.8 µM | [2] 38.6 µM | [4] 35.5 µM | [6] 76.6 µM | [7] 36.4 µM | [8] 50 µM | [9] 68 µM | [10] 64.8 µM | MYC, MYC (gene 4609) 72.7 µM | [18] 85.9 µM | [11] 5.31 µM | [14] 63.6 µM | [15] 50 µM | [17] 81.9 µM
inactive: [3] | [5] | [12] | [13] | [16]
